UGM FP inh = blocks M. tuberculosis UGM enzyme | P9WIQ1 | inhibition, % at 10 µM | actives 0.06% (n = 320,000) | purified UGM, fluorescence polarization probe displacement; in the data active = inhibition above about 10%, passing the limit was not always enough; inconclusive = no clear call, values can overlap the other calls
Target sequence (P9WIQ1 whole entry, looked up): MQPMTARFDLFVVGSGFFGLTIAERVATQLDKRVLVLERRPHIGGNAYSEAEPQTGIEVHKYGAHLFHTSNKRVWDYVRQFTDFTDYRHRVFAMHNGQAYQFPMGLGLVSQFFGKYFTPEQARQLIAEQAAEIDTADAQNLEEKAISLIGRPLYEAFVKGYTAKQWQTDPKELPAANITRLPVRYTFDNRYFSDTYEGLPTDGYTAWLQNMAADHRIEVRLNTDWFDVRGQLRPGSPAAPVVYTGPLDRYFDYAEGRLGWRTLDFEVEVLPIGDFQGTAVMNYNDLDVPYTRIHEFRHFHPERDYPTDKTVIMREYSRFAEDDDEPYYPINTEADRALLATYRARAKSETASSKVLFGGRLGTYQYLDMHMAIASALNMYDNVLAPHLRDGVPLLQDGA
FadD28 FP inh = M. tuberculosis FadD28 bisubstrate binding inhibition. FadD28 bisubstrate probe binding, fluorescence polarization. inhibition, % at 12.5 µM. actives 0.22% (n = 360,000); in the data active = inhibition above about 8.5%, passing the limit was not always enough; inconclusive = no clear call, values can overlap the other calls
FBA Mtb inh = Mtb fructose-bisphosphate aldolase inhibition. purified M. tuberculosis FBA, fluorescence read-out. inhibition, % at 1 µM. actives 2.3% (n = 360,000). AID 588726
GDH-TPI counter-1 = GDH-TPI coupled enzyme inhibition counter-screen; GDH-TPI coupled enzyme counterscreen, NADH absorbance; inhibition, % at 4.8 µM; AID 588335; actives 1.2% (n = 360,000); in the data active = inhibition above about 30%
Rv3671c protease = inhibitors of M. tuberculosis serine protease Rv3671c; actives 0.048% (n = 320,000); P9WHR9; inhibition, % at 5.96 µM; AID 2606; in the data active = inhibition above about 38%;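 also: extracellular domain of Rv3671c used as enzyme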
Mtb bLac sens = beta-lactam sensitization of Mtb H37Rv; actives 0.27% (n = 330,000); AID 434955; inhibition, % at 25 µM; M. tuberculosis H37Rv growth with meropenem, percent inhibition; call rule not given here;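 also: growth measured after seven days incubation then overnight dye step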
Mtb FBA inh conf = Mtb FBA inhibition, confirmed. shares compounds with FBA Mtb inh. purified M. tuberculosis FBA, fluorescence read-out. inhibition, % at 1 µM. actives 78% (n = 5,600)
GDH-TPI counter-2 = GDH-TPI inhibition counter-screen for FBA inhibitors | inhibition, % at 1 µM | GDH-TPI coupled enzyme counterscreen, fluorescence | shares compounds with FBA Mtb inh | actives 81% (n = 5,600); in the data active = inhibition above about 10%
Numbers stand for hits; n = inactive; u = inconclusive; x = no result given; + = active, no number; ! = not active in a repeat. An excerpt weighted towards active compounds, which were near 3.7% of everything screened. Rule as the data show it, unless noted: active = inhibition above about 27%; inactive = the rest.

SMILES | UGM FP inh | FadD28 FP inh | FBA Mtb inh | GDH-TPI counter-1 | Rv3671c protease | Mtb bLac sens | Mtb FBA inh conf | GDH-TPI counter-2
CC[C@]12c3[nH]c4cc(-c5ccco5)ccc4c3CCN1C(=O)[C@@H](CC(=O)NCCCn1ccnc1)C[C@@H]2C(=O)N1CCN(C(=O)c2ccco2)CC1 | x | n | n | n | x | x | x | x
CCNC(=O)C1(C)CCCN(Cc2csc3ccccc23)C1 (stereo unspecified) | x | n | n | n | x | x | x | x
CCOC(=O)CNC(=O)c1ccc2[nH]c3ccccc3c2c1 | n | n | 60.5 | n | n | n | n | n
COCCN1C(=O)NC(=O)/C(=C\c2ccc(F)cc2)C1=O | n | n | n | n | n | n | x | x
COc1ccc(C(=O)NCC(=O)N2CCC3(CC2)NCCc2[nH]cnc23)cc1 | n | n | n | n | n | n | x | x
Cc1cc(C)n2nc(C(=O)NCCc3ccccc3)nc2n1 | n | n | n | n | n | n | x | x
CCNc1ccccc1C(=O)O | n | n | 78 | n | n | n | n | n
COc1ccc2oc(C(F)(F)C(F)F)cc(=O)c2c1 | n | n | 43 | n | n | n | 75 | 52
CCCc1cc(=O)oc2cc(OCC(=O)NCCN3CCOCC3)c(Cl)cc12 | x | n | n | 33 | x | x | x | x
N#Cc1cc(-c2ccccc2)c[nH]c1=O | n | n | 58 | n | n | n | 94 | 89
Cc1ccc(/C(N)=N/OC(=O)CCCc2ccccc2)cc1 | n | n | n | n | n | n | x | x
CCOC(=O)c1c(C)n(-c2ccc(F)cc2)c2ccc(O)cc12 | n | n | 35 | n | n | n | 44 | 24
O=c1ncc(F)c[nH]1 | n | x | x | x | n | n | x | x
C(=N\n1cnc2ccccc21)/c1cccnc1 | n | n | n | n | n | n | x | x
CCOC(=O)c1cnn(-c2ncnc3sc(C)c(C)c23)c1N | n | n | 76.9 | n | n | n | 84.1 | 65.9
O=C(NCCc1ccccc1)c1ccc2[nH]c(=O)c(=O)[nH]c2c1 | n | n | 33 | n | n | n | 32 | 19
O=C(NCc1ccco1)c1cccc2c(-c3ccc(F)c(F)c3)coc12 | x | n | n | n | x | x | x | x
Cc1ccccc1NC(=O)COC(=O)COc1ccc2ccc(=O)oc2c1 | x | n | n | n | x | x | x | x
COc1ccc2[nH]c(C(=O)NCCCN3CCCC3=O)c(C)c2c1 | n | n | 58.4 | n | n | n | n | n
CCN(CC)CCNC(=O)c1cc2c(=O)n(C)c3ccccc3c2n1C | n | n | 28 | n | n | n | + | +
O=C(O)c1ccccc1C(=O)OCC1CCC(=NO)CC1 (stereo unspecified) | x | n | n | n | x | x | x | x
O=C(O)C1CCN(C(=O)COc2ccc3c4c(c(=O)oc3c2)CCC4)CC1 | n | n | 41.0 | n | n | n | 124.2 | 78.8
Cc1ccccc1CC(=O)Nc1ccc2c(c1)c(=O)n(C)n2-c1ccccc1F | x | n | 104 | n | x | x | 82 | 72
CC1CC(C)CN(C(=O)Cn2c(SCC(=O)N3CCc4ccccc4C3)nc3ccccc32)C1 (stereo unspecified) | n | n | 48 | n | n | n | 69 | 49
CS(=O)(=O)c1ccc(Cl)c(C(=O)NC2CCSc3ccccc32)c1 (stereo unspecified) | n | n | 63.8 | n | n | n | n | n
SMILES | UGM FP inh | FadD28 FP inh | FBA Mtb inh | GDH-TPI counter-1 | Rv3671c protease | Mtb bLac sens | Mtb FBA inh conf | GDH-TPI counter-2
CCc1cc(=O)oc2cc(C)cc(OC(C)C(=O)NCCCn3ccnc3)c12 (stereo unspecified) | n | n | 54 | n | n | n | n | n
Cc1cc(C)n2cc(CSc3ccccn3)nc2n1 | n | n | n | n | n | n | x | x
CCNC(=O)COC(=O)c1ccc(-c2nc3ccccc3s2)s1 | n | n | 59.1 | n | n | n | + | +
O=C1Nc2cc(C(=O)N3CCOCC3)ccc2S/C1=C/c1ccccc1F | x | n | n | n | x | x | x | x
c1cc(-c2cnc3cccnn23)c2cccnc2c1 | x | n | 38 | n | x | x | 127 | 115
Cc1ccc2nc(-c3ccc(SCC(=O)N4CCc5ccccc54)nc3)[nH]c2c1 | n | n | n | n | n | n | x | x
CC1=C(Cl)C2=NS(=O)(=O)CCN2C=C1Cl | n | n | 89 | n | n | n | 159 | 116
COc1ccc(/C=N\NC(=O)c2cc(O)c(O)c(O)c2)cc1COc1ccc(C(=O)OCC(C)C)cc1 | n | n | n | n | n | n | x | x
CCCCn1nnnc1NCc1cccnc1 | n | n | 30 | n | n | n | + | +
CCN(CC)CCNC(=O)CCc1c(C)nc2c(c(C)nn2-c2ccc(C)cc2)c1C | n | n | 41 | n | x | n | n | n
COc1cc2nc3n(c(=O)c2cc1OC)-c1ncccc1C(=O)NC3Cc1ccccc1 (stereo unspecified) | x | n | n | n | x | x | x | x
COc1ccc(-c2nnc(-c3cccs3)o2)cc1OC | n | n | 55 | n | n | n | 63 | 53
CC1(C)CC(NC(=O)COc2ccc3c4c(c(=O)oc3c2)CCCC4)CC(C)(C)N1 | n | n | 52 | n | n | n | + | +
O=C1C(c2ccccc2)=[N+]([O-])c2ccccc21 | n | n | n | n | n | n | x | x
CCOC(=O)c1[nH]c2ccc(C(=O)OC)cc2c1C(=O)OCC | n | n | 45.9 | n | n | n | 113.7 | 93.2
O=C1N[C@@H](Cc2c[nH]c3ccccc23)C(=O)N[C@H]1Cc1ccccc1 | x | n | n | n | x | x | x | x
O=C1c2nc3cc(-c4ccco4)[nH]n3c(=O)c2CN1Cc1ccccc1 | n | n | 97.2 | n | n | n | 104.2 | 67.1
COc1ccc(-c2oc3ncnc(N)c3c2-c2ccccc2)cc1 | n | n | 27 | n | n | n | n | n
CNC(=O)C1(C)CCN1C(=O)Cc1ccc(C(C)C)cc1 (stereo unspecified) | x | n | n | n | x | x | x | x
Cc1c(N/N=C(\C#N)C(=O)c2ccc(Cl)cc2)c(=O)n(-c2ccccc2)n1C | n | n | n | n | n | n | x | x
O=C1CC(C(=O)Nc2ccccc2)S/C(=N\N=C\c2ccco2)N1 (stereo unspecified) | n | n | n | n | n | n | x | x
Cc1ccc2c(Cl)c(C)c(N3CCOCC3)nc2n1 | x | n | n | n | x | x | x | x
O=c1c2ccccc2c(/C=N/n2cnnc2)c(O)n1-c1ccccc1F | n | n | 33.1 | n | n | n | n | n
CCCCc1cc(=O)oc2cc(OC(C)C(=O)NCc3ccccn3)c(Cl)cc12 (stereo unspecified) | n | n | n | n | n | n | x | x
COc1cccc(Cn2c3ccc(NC(=O)Cc4ccccc4C)cc3c(=O)n2C)c1 | x | n | 89 | n | x | x | + | +
CSCCC(c1nnnn1C(C)(C)C)N1CCN(C/C=C/c2ccccc2)CC1 (stereo unspecified) | x | n | n | x | x | x | x | x
Cc1cc(=O)oc2cc(OCC(=O)NCCCN3CCCC3=O)c(Cl)cc12 | n | n | n | n | n | n | x | x
Cc1ccccc1N(CC(=O)NC1CCCCC1)C(=O)c1csnn1 | n | n | n | n | n | n | x | x

Screens (PubChem BioAssay)
